# IMPase Li cell: cell-permeable IMPase inhibitors with lithium potentiation | Potency, µM (top dose mostly 59.4 µM), for the others: top-dose activity, negative = IMPase inhibition, actives largely listed as inhibitors | CHO-M1 cells, IP1 TR-FRET (IP-One), carbachol + lithium | AID 1457 | 0.35% of 210,000 active;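 further: IP1 builds up when IMPase is blocked and the TR-FRET signal falls; potency means the concentration at half of the fitted maximal effect; plate controls were basal vehicle for no effect and high inhibitor control for full effect; nearly all actives have a fitted effect of over 50% in size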
#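 Concentration–response in CHO-M1 cells, lithium-potentiated; 30 min at 37C. IP1 detected by competitive TR-FRET after 10 min lysis at RT. Hill-fitted AC50.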
# IMPase cell inh: IMPase inhibition in cells; CHO-M1 cells, IP1 accumulation, HTRF TR-FRET ratio; P97697; AID 901; inhibition (IP1 accumulation), % at 46.1 µM; 120,000 tested, under 10 active; active means well fitted curve in the direction sought with a large enough effect in the signal ratio, not every such curve was filed as active; inconclusive means small, poorly fitted or top-dose-only effect, or a change in a side signal; inactive means no such curve, though single readings can be large or run the other way; the % refers to the signal ratio;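 further: cells stimulated with carbachol in lithium chloride buffer; plate controls were DMSO basal wells for no effect and reference inhibitor wells for full effect; higher means more IMPase inhibition seen as more IP1 and lower FRET ratio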
# Target sequence (P97697 whole entry, looked up): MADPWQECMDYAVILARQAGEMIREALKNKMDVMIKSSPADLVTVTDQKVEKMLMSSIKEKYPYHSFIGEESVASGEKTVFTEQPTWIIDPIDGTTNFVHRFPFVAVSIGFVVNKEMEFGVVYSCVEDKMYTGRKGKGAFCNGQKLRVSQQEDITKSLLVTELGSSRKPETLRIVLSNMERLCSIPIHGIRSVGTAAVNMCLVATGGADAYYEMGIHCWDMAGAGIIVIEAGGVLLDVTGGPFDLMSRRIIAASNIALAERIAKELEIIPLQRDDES
#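 Cellular IMPase inhibition is scored as a rise in cytosolic IP1, detected by competitive TR-FRET between d2-labelled IP1 and a europium anti-IP1 antibody. M1-expressing CHO cells were stimulated with carbachol for 30 min at 37C, with lithium (50 mM LiCl) present in the buffer.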
# NPSR antagonist: blocks cAMP signaling of the human neuropeptide S receptor; 1% of 220,000 active; CHO-NPSR cells, cAMP TR-FRET, antagonist mode; Q6W5P4; Potency, µM (titrated, usually from 38.3 µM), for the others: top-dose activity change, negative = inhibition, hits mostly inhibitors; further: potency means the concentration at half of the fitted maximal effect; nearly all actives have a fitted effect of over 50% in size
# HPGD inh: blocks human HPGD enzyme activity; P15428; purified HPGD, NADH fluorescence kinetic, PGE2 substrate; Potency, µM, for the others: top-dose activity change, negative = inhibition, hits mostly inhibitors; 4.3% of 150,000 active; AID 894; active means well fitted inhibition curve with a large enough effect, not every such curve was filed as active; inconclusive means small, poorly fitted or top-dose-only effect, or another doubt; inactive means no such curve, though single readings can be large or run the other way; further: potency means the concentration at half of the fitted maximal effect
# Target sequence (P15428 whole entry, looked up): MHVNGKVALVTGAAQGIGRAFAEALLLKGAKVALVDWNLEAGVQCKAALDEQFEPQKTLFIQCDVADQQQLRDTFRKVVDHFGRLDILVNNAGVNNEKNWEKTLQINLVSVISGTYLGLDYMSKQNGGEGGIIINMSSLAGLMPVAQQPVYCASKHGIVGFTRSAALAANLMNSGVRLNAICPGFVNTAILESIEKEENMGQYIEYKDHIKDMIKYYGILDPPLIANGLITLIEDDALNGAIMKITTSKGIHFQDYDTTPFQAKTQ
#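 NADH formation kinetics: reaction with 30 uM PGE2 and 1 mM NAD+ (final), 20 nM enzyme, Tris-HCl pH 8 with Tween 20, after 15 min compound preincubation at room temperature. Fluorescence change, last versus first of five reads.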
# PNC inhibitor: inhibitors of perinucleolar compartment assembly; PC3M PTB-GFP, PNC prevalence imaging, 16 h; stronger effect = lower value; activity change (PNC), negative = inhibition, % at 10 µM; 3.1% of 140,000 active; AID 2417;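 active means readout at or below -70, meaning at least 70% loss of cells showing the perinucleolar compartment, a nuclear body marking cancer cells; inconclusive means readout between -30 and a set limit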;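 further: plate controls were DMSO wells for no effect and camptothecin positive control wells for full effect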
#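 Read-out is percentage of cells bearing a perinucleolar compartment, from automated 20x imaging of fixed, Hoechst-stained PC3M PTB-GFP cells. Cells were seeded 4 h, then exposed 16 h to compound (23 nl of library stock) in duplicate plates.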
# ALDH1A1 block: inhibitors of human aldehyde dehydrogenase 1A1; Potency, µM (highest dose often 75.3 µM), inactives show at the top dose activity, negative = inhibition, usual class: inhibitors; Purified ALDH1A1, NADH fluorescence, propionaldehyde substrate; 7.3% of 220,000 active; P00352; active means well fitted inhibition curve with a large enough effect, not every such curve was filed as active; inconclusive means small, poorly fitted or top-dose-only effect, or another doubt; inactive means no such curve, though single readings can be large or run the other way;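 further: potency means the concentration at half of the fitted maximal effect; plate controls were no enzyme wells and a reference inhibitor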
# * marks the source's active call; other numbers are inactive results; ? = inconclusive; / = no result given; [ ] = another dose, or the depositor's remark. Rows were chosen to be rich in hits. Some 11% of all compounds tested hit in one or more screens of this group. Unless noted, the call rests on the fitted dose curve; in most records, active means well fitted curve in the direction sought with a large enough effect; inconclusive means small, poorly fitted or top-dose-only effect, or another doubt; inactive means no such curve, though single readings can be large; an effect the other way counts as inactive or inconclusive. Unless noted, on the % scale 0 is the no-effect control and ±100 the full control effect.
SMILES,IMPase Li cell,IMPase cell inh,NPSR antagonist,HPGD inh,PNC inhibitor,ALDH1A1 block
CCOC(=O)c1ccc(Nc2cc(C)nc3ncnn23)cc1,-10%[38.3 µM],14,-9%[46.1 µM],-24%,?,10µM*
O=C1/C(=C/c2cccc(O)c2)SC(=S)N1CC1CCCO1 (stereo not drawn),/,/,-5%,/,/,/
COCC(=O)O[C@]1(CCN(C)CCCc2nc3ccccc3[nH]2)CCc2cc(F)ccc2[C@@H]1C(C)C,11%,-4,10µM*,-9%,/,-7%
Cc1onc(-c2ccccc2)c1C(=O)Nc1nnc(N2CCCCCC2)s1,12%[38.3 µM],-4,-20%[46.1 µM],-17%,-108*,?
COc1ccc(-c2nc(CSCC(=O)N3CCN(C(=O)c4ccco4)CC3)c(C)o2)cc1OC,-1%[38.3 µM],4,-5%[46.1 µM],-16%,?,20µM*
CCOC(=O)c1ccccc1NC(=O)c1cc(S(=O)(=O)N2CCOCC2)ccc1F,15%[38.3 µM],-6,?,-4%,17,-4%
COc1ccccc1NC(=O)COc1ccc(Br)cc1CO,18%[38.3 µM],3,-12%[46.1 µM],-7%,-6,2%
O=C(O)CC(Cn1[nH]nnc1=S)c1ccccc1 (stereo not drawn),-29%[38.3 µM],2,-8%[46.1 µM],-27%,?,10µM*
Cc1c(NC(=O)CSc2ccc(Cl)cc2)cccc1-c1nc2cc(Cl)ccc2o1,-15%,/,-33%,-12%,-113*,20%
CCOC(=O)N1CCc2c(sc(NC(=O)CN3CCN(C)CC3)c2C(=O)Nc2ccccc2)C1,-13%,/,-9%,/,/,14µM*
O=C1C(Cl)=C(NCCc2ccccc2)C(=O)N1CCc1ccccc1,44%[38.3 µM],0,?,-16%,26,-2%
O=C(CCCN1C(=O)c2cccc3cccc(c23)C1=O)NCc1cccs1,-8%,/,5%,/,/,?
COc1ccc2nc(SC)cc(C)c2c1,/,/,-14%,/,/,13%
COCCNC(=O)CSc1nc2cc3c(cc2c(=O)n1Cc1ccco1)OCO3,4%[38.3 µM],1,-2%[46.1 µM],-6%,-23,13µM*
Cc1cccc(NC(=O)/C(C#N)=C\c2cc(C)n(-c3ccc(C(=O)O)cc3)c2C)c1,-4%,/,-44%,/,/,3.2µM*
COc1ccc(CNc2cc(C)ccc2C)c(OC)c1OC,17%,1,-16%[46.1 µM],-22%,1,?
Cc1cc(Nc2cccc([N+](=O)[O-])c2)c2ccccc2n1,16%,/,1%,/,/,8%
CCOc1cc(NC(=O)c2ccccn2)c(OCC)cc1NC(=O)c1ccccc1,7%,/,0%,/,/,0%
CCCc1nnc(-c2cc(OC)c(OC)c(OC)c2)o1,4%,/,5%,-9%,-91*,?
CCCCCc1c(O)nc(SCCN2CCOCC2)[nH]c1=O,1%,/,-4%,/,/,7%
CC(/C=N/NC(=O)c1cc(-c2ccncc2)nc2ccccc12)=C\c1ccco1,13%[38.3 µM],0,?,-21%,-87*,?
COc1ccc(C2SCCN2C(=S)Nc2ccc(F)cc2)cc1 (stereo not drawn),7%,9,-8%,-18%,9,?
Cc1ccsc1/C=N/n1c(-c2ccccc2)n[nH]c1=S,5%,/,-15%,13µM*,25,?
CN[C@@H]1NC(=O)c2ccccc2N1Cc1ccc(F)cc1,-2%,/,/,-4%,/,16%[13.5 µM]
CCOC(=O)C1CCN(c2c(N3CCN(c4ccccc4OC)CC3)c(=O)c2=O)CC1,6%,-3,-8%,?,-82*,1%
CCCOc1ccc(N2C(=O)CC(N3CCC(C(=O)OCC)CC3)C2=O)cc1 (stereo not drawn),-11%[38.3 µM],2,-3%[46.1 µM],-7%,16,?
Cc1ccc(CNC(=O)[C@H](C)[C@H]2C[C@]2(C)[C@H](NC(=O)OCc2ccccc2)c2ccccc2)c(F)c1F,8%,/,/,-34%,/,3.2µM*
O=C(/C=C/Sc1ccccc1)c1ccccc1,-2%[38.3 µM],3,?,?,?,7.9µM*
C=CCc1cccc2cc(C(=O)NC3=C(C#N)CCC3)c(=O)oc12,34%[38.3 µM],6[1.84 µM],-16%[46.1 µM],-10%,-124*,0.89µM*

# Bioassay records from PubChem.
